Some test systems named below: SR leukemia; RPMI-8226 leukemia; OVCAR-8 ovarian; OVCAR-5 ovarian; OVCAR-4 ovarian; SK-OV-3 ovarian; IGROV1 ovarian; OVCAR-3 ovarian; HS 578T breast; NCI/ADR-RES ovarian.
What all share (experiment): NCI-60 one-dose screen, 48 h (100 = growth as untreated, 0 = no growth, -100 = all killed)
Holding throughout (conditions): 10 µM unless noted

About 83,000 compounds went through this panel and 20% of them were active in at least one assay; those are over-represented in the sample as a whole.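 Percent growth is the endpoint: 0 to 100 indicates growth inhibition (40 means 60% inhibition), 0 means no net growth, and negative values indicate cell death.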 Unmarked numbers belong to inactive results. Activity calls are given as the source filed them. How the source made its calls: active means growth percent below 10; inactive means the rest.

Regarding `O=C(Nc1ccc(NCCN2CCOCC2)nc1)c1ccc([N+](=O)[O-])cc1`, the growth is 113% in the assay with SR leukemia; 107% in the assay on RPMI-8226 leukemia; 96.2% in the assay with OVCAR-8 ovarian; 105% in the assay on OVCAR-5 ovarian; 103% in the assay with OVCAR-4 ovarian; 107% with SK-OV-3 ovarian. Also, the growth in the assay with IGROV1 ovarian is 121%; in the assay with OVCAR-3 ovarian, 114%; in the assay on HS 578T breast, 104%; with NCI/ADR-RES ovarian, 105%.
For the molecule `COc1cc2c(cc1OCCCCCn1c3ccccc3c3ccccc31)N=C[C@@H]1CCCN1C2=O`, the growth was -54.5% (active) in the assay with SR leukemia; -39.2% (active) in the assay on RPMI-8226 leukemia; -30.6% (active) in the assay with OVCAR-8 ovarian; -50% (active) in the assay on OVCAR-5 ovarian; -7.21% (active) in the assay on OVCAR-4 ovarian; -47.4% (active) in the assay with SK-OV-3 ovarian. For the same molecule, the growth in the assay with IGROV1 ovarian was -68.9% (active); in the assay with OVCAR-3 ovarian, -80.5% (active); with HS 578T breast, -63.4% (active); with NCI/ADR-RES ovarian it was -6.33% (active).
As for `COc1cc(/C=C/C(=O)/C=C/c2cc(OC)c3c(c2)OCO3)cc2c1OCO2`, the growth is 33.6% with SR leukemia; -10.5% (active) in the assay on RPMI-8226 leukemia; 95.4% with OVCAR-8 ovarian; 107% with OVCAR-5 ovarian; 104% with OVCAR-4 ovarian; 86.6% in the assay with SK-OV-3 ovarian. Moreover, the growth with IGROV1 ovarian is 90.3%; in the assay with OVCAR-3 ovarian it was 34.6%; with HS 578T breast, 103%; with NCI/ADR-RES ovarian, 91.2%.
Turning to `COc1cc2c(=O)n(C3CCCCCC3)c3c4cc[nH]c4ncc3c2cc1OC`, the growth in the assay on SR leukemia was 16.3%; in the assay with RPMI-8226 leukemia, 66.4%; with OVCAR-8 ovarian, 83.4%; with OVCAR-5 ovarian, 76.2%; in the assay with OVCAR-4 ovarian, 93.4%; with SK-OV-3 ovarian, 82.3%. Further, the growth was 57.3% in the assay with IGROV1 ovarian, 89.1% with OVCAR-3 ovarian, 42.4% with HS 578T breast and 89.1% with NCI/ADR-RES ovarian.
Regarding `CCOC(=O)CC(=O)OC`, the growth in the assay on SR leukemia is 76.7%; in the assay on RPMI-8226 leukemia, 97.4%; in the assay on OVCAR-8 ovarian, 103%; in the assay on OVCAR-5 ovarian it was 101%; in the assay with OVCAR-4 ovarian, 100%; in the assay on SK-OV-3 ovarian, 101%. In addition, the growth in the assay on IGROV1 ovarian is 111%; in the assay with OVCAR-3 ovarian, 123%; in the assay on HS 578T breast, 114%; with NCI/ADR-RES ovarian, 113%.
On to `CC(=O)Oc1csc(N(C(C)=O)c2cccc(C(F)(F)F)c2)n1`, for which the growth in the assay on SR leukemia is 107%; in the assay with RPMI-8226 leukemia, 75.8%; in the assay on OVCAR-8 ovarian, 94.1%; in the assay with OVCAR-5 ovarian it was 96.2%; with OVCAR-4 ovarian it was 89.4%; with SK-OV-3 ovarian, 99.6%. Further, the growth with IGROV1 ovarian is 98.4%; with OVCAR-3 ovarian, 103%; in the assay with HS 578T breast it was 93%; in the assay on NCI/ADR-RES ovarian, 104%.
Turning to `Fc1ccc(Nc2ncnc3ccc(-c4cnc5[nH]ccc5c4)cc23)cc1Cl`, the growth in the assay on SR leukemia was -26.1% (active); with RPMI-8226 leukemia, -17.9% (active); with OVCAR-8 ovarian, -28% (active); with OVCAR-5 ovarian, 8.66% (active); in the assay on OVCAR-4 ovarian, -61% (active); with SK-OV-3 ovarian it was 15.3%. Further, the growth in the assay on IGROV1 ovarian was -37.8% (active); in the assay with OVCAR-3 ovarian, -73.7% (active); with HS 578T breast it was -12.6% (active); in the assay with NCI/ADR-RES ovarian, 14%.
Consider `FC(F)(F)c1ccccc1-c1cn2c(ccc3ccccc32)n1`, for which the growth is 42.4% in the assay on SR leukemia; 98.6% in the assay with RPMI-8226 leukemia; 93.7% in the assay with OVCAR-8 ovarian; 103% in the assay with OVCAR-5 ovarian; 95.2% in the assay on OVCAR-4 ovarian; 80.5% in the assay on SK-OV-3 ovarian. Also, the growth with IGROV1 ovarian is 73.1%; with OVCAR-3 ovarian, 88.3%; in the assay on HS 578T breast it was 71.4%; in the assay on NCI/ADR-RES ovarian it was 61.9%.
For the molecule `COc1ccc(Nc2ncccc2C(=O)NCc2cn(Cc3cccc(Oc4ccccc4)c3)nn2)cc1`, the growth is 30.8% in the assay with SR leukemia; 55.4% with RPMI-8226 leukemia; 65.6% in the assay with OVCAR-8 ovarian; 75.2% with OVCAR-5 ovarian; 71.1% in the assay on OVCAR-4 ovarian; 36.8% in the assay on SK-OV-3 ovarian. Besides, the growth with IGROV1 ovarian is 53.5%; in the assay on OVCAR-3 ovarian, -4.73% (active); in the assay with HS 578T breast, 48.7%; in the assay on NCI/ADR-RES ovarian, 16.3%.
With `N#Cc1c(-c2ccccc2)nc(SCC(=O)N2CCN(c3ccccc3)CC2)[nH]c1=O`, the growth was 90.6% in the assay with SR leukemia; 95.7% with RPMI-8226 leukemia; 97.9% in the assay on OVCAR-8 ovarian; 98.5% in the assay with OVCAR-5 ovarian; 115% with OVCAR-4 ovarian; 101% in the assay with SK-OV-3 ovarian. Also, the growth in the assay on IGROV1 ovarian is 112%; in the assay on OVCAR-3 ovarian it was 111%; with HS 578T breast, 106%; in the assay with NCI/ADR-RES ovarian, 101%.
Consider `O=C1c2ccccc2-c2ccccc2C1(Cl)Cl`, for which the growth with SR leukemia is 16.7%; with RPMI-8226 leukemia, -10.8% (active); with OVCAR-8 ovarian it was -90.4% (active); with OVCAR-5 ovarian, -73.7% (active); with OVCAR-4 ovarian, -98.6% (active); in the assay with SK-OV-3 ovarian, 94.5%. The growth was -98.5% (active) with IGROV1 ovarian, -87.2% (active) in the assay on OVCAR-3 ovarian, -7.35% (active) in the assay on HS 578T breast and -44.2% (active) in the assay on NCI/ADR-RES ovarian.
As for `CCn1c2ccccc2c2cc(NC(=O)Nc3ccc([N+](=O)[O-])cc3C)ccc21`, the growth in the assay on SR leukemia is -2.84% (active); in the assay with RPMI-8226 leukemia it was -21.4% (active); in the assay on OVCAR-8 ovarian, 49.9%; with OVCAR-5 ovarian it was 57.9%; in the assay on OVCAR-4 ovarian, 44.2%; in the assay on SK-OV-3 ovarian, 74.9%. The growth was 43% in the assay on IGROV1 ovarian, -2.64% (active) with OVCAR-3 ovarian, 52.7% with HS 578T breast and 23.1% with NCI/ADR-RES ovarian.
In the case of `CCN(CC)c1ccc(/C=C2\Oc3ccc(O)c(I)c3C2=O)cc1`, the growth in the assay with SR leukemia is 2.38% (active); with RPMI-8226 leukemia, 32.3%; in the assay with OVCAR-8 ovarian, 61.7%; in the assay on OVCAR-5 ovarian, 95.1%; with OVCAR-4 ovarian it was 81.5%; in the assay with SK-OV-3 ovarian, 79.5%. For the same molecule, the growth in the assay on IGROV1 ovarian was 40.4%; in the assay with OVCAR-3 ovarian it was 19.1%; in the assay with HS 578T breast it was 75.4%; in the assay with NCI/ADR-RES ovarian, 37.9%.

Source of the values: PubChem BioAssay (NCI).
